Assay results published in PMC7862700, “An all-to-all approach to the identification of sequence-specific readers for epigenetic DNA modifications on cytosine”.

Tests used:
Assay in all cases: DAPPL (digital affinity profiling via proximity ligation, sequencing); 10 mM Tris-HCl pH 7.5, 50 mM NaCl, 1 mM DTT, 4% glycerol, room temperature, 30 min; GST-TFs on glutathione beads, 16-mer random dsDNA library, 0.1% formaldehyde crosslink after washing; high values mean tight binding
FLI1 = target: T1, FLI1 (Homo sapiens, UniProt Q01543 1-452); settings: protein: recombinant; tags: N-terminal GST; dsDNA, one strand shown
T1 sequence: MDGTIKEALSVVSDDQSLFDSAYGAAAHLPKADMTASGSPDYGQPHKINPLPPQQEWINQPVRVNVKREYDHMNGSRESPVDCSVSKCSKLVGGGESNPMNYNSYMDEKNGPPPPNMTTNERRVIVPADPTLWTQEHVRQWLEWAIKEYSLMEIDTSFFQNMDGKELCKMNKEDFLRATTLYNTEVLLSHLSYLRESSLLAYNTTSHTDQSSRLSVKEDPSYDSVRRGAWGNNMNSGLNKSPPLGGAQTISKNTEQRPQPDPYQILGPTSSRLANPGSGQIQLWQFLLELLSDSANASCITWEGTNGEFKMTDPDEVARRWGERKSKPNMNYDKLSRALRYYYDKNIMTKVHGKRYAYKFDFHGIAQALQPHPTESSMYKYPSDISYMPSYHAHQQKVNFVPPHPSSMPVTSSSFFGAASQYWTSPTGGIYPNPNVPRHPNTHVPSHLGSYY
Outline: (§1)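 A tag-only sample was pooled with DNA-barcoded human transcription factors that had been expressed in yeast as GST fusions and captured on glutathione beads. The pools were incubated for 30 min at room temperature with 200 nmole of a random double-stranded 16-mer DNA library in Tris/NaCl/DTT/glycerol buffer, then washed, crosslinked with 0.1% formaldehyde, proximity-ligated (BsaI/T4 ligase, 1 h, 37 °C), PCR-amplified and sequenced on an Illumina NextSeq500. Binding signal is each hexamer's read frequency for a factor divided by its frequency for the tag-only sample.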

ELK1 = target: T2, ELK1 (Homo sapiens, UniProt P19419 1-428); settings: protein: recombinant; tags: N-terminal GST; dsDNA, one strand shown
T2 sequence: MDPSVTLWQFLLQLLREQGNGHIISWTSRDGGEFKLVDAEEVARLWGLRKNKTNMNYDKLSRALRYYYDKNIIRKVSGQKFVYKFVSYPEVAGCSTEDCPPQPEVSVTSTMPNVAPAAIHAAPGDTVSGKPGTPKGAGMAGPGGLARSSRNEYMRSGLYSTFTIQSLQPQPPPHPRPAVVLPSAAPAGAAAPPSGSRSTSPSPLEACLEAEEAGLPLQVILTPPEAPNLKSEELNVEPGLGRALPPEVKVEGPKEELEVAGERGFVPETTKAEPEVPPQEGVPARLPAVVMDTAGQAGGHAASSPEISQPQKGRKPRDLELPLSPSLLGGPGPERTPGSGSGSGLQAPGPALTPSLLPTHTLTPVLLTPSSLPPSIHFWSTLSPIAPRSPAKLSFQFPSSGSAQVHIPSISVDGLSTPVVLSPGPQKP
Outline: as §1

GABPA = target: T3, GABPA (Homo sapiens, UniProt Q06546 1-454); settings: protein: recombinant; tags: N-terminal GST; dsDNA, one strand shown
T3 sequence: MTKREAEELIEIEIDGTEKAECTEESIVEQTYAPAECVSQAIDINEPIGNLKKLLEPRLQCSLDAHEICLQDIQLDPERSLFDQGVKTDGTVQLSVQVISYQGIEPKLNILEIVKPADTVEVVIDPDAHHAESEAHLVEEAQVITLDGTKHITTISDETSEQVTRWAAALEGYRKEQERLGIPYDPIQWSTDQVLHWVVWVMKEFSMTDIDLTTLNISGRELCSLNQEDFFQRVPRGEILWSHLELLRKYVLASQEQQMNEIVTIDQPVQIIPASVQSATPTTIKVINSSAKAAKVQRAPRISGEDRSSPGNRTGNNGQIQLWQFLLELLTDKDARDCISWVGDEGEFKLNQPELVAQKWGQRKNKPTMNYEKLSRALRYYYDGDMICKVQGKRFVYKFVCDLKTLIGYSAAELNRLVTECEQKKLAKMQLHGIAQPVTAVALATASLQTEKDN
Outline: as §1

ERG = target: T4, ERG (Homo sapiens, UniProt P11308 1-479); settings: protein: recombinant; tags: N-terminal GST; dsDNA, one strand shown
T4 sequence: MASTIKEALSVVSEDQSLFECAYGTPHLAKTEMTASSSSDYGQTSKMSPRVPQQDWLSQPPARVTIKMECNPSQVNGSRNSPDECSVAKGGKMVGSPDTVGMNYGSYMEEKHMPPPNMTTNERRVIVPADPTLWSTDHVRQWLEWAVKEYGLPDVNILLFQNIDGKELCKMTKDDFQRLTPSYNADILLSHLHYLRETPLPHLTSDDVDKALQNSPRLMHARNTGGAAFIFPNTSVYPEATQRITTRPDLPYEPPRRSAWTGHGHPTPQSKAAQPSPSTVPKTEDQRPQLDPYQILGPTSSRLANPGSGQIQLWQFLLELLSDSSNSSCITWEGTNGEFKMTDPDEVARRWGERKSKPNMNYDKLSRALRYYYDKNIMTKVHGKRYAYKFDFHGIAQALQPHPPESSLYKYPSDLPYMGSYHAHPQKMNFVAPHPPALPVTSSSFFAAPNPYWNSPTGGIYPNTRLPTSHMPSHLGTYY
Outline: as §1

EHF = target: T5, EHF (Homo sapiens, UniProt Q9NZC4 1-300); settings: protein: recombinant; tags: N-terminal GST; dsDNA, one strand shown
T5 sequence: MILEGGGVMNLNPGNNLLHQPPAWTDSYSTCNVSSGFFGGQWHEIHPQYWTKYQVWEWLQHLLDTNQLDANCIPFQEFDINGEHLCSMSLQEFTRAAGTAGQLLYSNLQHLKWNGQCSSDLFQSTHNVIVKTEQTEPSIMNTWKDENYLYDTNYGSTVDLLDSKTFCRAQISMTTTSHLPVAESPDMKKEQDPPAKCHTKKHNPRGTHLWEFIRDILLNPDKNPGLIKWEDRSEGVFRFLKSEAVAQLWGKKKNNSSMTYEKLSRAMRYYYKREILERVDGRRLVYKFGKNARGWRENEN
Outline: as §1

SPI1 = SPI1 (Homo sapiens, UniProt P17947 1-270); settings: protein: recombinant; tags: N-terminal GST; dsDNA, one strand shown
Outline: as §1

SPIB = SPIB (Homo sapiens, UniProt Q01892 1-262); settings: protein: recombinant; tags: N-terminal GST; dsDNA, one strand shown
Sequence of SPIB (Q01892 whole entry): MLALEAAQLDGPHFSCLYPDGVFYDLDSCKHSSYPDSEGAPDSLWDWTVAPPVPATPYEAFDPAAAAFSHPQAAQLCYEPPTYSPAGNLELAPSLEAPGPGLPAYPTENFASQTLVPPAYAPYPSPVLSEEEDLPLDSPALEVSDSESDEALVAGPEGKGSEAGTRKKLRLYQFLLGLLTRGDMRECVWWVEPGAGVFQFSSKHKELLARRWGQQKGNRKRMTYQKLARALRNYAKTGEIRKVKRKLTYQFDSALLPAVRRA
Outline: as §1

ELK3 = target: T6, ELK3 (Homo sapiens, UniProt P41970 1-407); settings: protein: recombinant; tags: N-terminal GST; dsDNA, one strand shown
T6 sequence: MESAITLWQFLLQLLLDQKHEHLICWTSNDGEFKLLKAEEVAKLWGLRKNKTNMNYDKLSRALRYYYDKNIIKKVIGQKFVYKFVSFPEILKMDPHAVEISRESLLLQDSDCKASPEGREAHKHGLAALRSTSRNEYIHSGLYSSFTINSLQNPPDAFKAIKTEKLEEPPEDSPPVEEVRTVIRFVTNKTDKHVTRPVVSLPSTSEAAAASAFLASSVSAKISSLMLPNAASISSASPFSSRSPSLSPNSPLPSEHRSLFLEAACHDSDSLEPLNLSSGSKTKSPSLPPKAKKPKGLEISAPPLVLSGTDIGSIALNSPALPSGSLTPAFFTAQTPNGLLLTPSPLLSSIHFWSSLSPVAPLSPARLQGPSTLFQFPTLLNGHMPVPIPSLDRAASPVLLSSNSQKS
Outline: as §1

ETV5 = ETV5 (Homo sapiens, UniProt P41161 1-510); settings: protein: recombinant; tags: N-terminal GST; dsDNA, one strand shown
Sequence of ETV5 (P41161 whole entry): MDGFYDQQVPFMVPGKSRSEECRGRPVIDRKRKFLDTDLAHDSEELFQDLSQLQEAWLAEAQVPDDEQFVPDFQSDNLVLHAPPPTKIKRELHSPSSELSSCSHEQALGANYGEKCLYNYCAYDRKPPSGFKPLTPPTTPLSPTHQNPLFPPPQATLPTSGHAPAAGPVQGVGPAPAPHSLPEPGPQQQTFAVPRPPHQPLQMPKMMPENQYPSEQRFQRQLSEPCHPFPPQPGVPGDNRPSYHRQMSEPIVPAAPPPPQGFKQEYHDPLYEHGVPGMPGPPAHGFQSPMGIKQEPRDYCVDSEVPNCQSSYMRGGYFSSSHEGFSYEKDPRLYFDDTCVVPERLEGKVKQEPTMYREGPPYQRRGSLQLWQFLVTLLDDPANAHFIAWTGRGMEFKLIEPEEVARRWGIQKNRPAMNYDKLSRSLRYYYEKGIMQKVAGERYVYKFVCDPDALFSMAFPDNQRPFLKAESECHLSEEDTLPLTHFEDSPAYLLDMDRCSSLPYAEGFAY
Outline: as §1

HSF1 = HSF1 (Homo sapiens, UniProt Q00613 1-529); settings: protein: recombinant; tags: N-terminal GST; chain copies: 3; dsDNA, one strand shown
Sequence of HSF1 (Q00613 whole entry): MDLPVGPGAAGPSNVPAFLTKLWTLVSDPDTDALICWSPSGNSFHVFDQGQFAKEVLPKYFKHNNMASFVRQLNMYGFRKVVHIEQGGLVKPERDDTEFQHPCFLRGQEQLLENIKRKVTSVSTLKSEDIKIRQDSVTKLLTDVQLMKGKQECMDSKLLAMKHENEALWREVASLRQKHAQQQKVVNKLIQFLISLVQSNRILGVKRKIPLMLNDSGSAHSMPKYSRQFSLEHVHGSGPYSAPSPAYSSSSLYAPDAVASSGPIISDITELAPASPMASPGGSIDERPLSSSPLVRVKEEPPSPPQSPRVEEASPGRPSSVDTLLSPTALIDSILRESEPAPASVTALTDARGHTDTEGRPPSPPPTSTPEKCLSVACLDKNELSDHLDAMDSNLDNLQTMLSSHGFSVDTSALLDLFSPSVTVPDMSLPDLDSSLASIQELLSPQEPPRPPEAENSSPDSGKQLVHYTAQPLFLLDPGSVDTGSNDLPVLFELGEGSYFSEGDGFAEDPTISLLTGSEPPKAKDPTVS
Outline: as §1

SPIC = target: T7, SPIC (Homo sapiens, UniProt Q8N5J4 1-248); settings: protein: recombinant; tags: N-terminal GST; dsDNA, one strand shown
T7 sequence: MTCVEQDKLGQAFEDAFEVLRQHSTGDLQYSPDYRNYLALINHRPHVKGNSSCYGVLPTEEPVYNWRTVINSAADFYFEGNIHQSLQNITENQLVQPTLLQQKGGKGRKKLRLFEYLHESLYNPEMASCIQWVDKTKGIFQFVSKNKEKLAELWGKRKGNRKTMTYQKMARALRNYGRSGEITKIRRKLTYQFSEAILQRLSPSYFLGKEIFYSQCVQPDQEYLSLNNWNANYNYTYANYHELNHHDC
Outline: as §1

ELF4 = ELF4 (Homo sapiens, UniProt Q99607 1-663); settings: protein: recombinant; tags: N-terminal GST; dsDNA, one strand shown
Sequence of ELF4 (Q99607 whole entry): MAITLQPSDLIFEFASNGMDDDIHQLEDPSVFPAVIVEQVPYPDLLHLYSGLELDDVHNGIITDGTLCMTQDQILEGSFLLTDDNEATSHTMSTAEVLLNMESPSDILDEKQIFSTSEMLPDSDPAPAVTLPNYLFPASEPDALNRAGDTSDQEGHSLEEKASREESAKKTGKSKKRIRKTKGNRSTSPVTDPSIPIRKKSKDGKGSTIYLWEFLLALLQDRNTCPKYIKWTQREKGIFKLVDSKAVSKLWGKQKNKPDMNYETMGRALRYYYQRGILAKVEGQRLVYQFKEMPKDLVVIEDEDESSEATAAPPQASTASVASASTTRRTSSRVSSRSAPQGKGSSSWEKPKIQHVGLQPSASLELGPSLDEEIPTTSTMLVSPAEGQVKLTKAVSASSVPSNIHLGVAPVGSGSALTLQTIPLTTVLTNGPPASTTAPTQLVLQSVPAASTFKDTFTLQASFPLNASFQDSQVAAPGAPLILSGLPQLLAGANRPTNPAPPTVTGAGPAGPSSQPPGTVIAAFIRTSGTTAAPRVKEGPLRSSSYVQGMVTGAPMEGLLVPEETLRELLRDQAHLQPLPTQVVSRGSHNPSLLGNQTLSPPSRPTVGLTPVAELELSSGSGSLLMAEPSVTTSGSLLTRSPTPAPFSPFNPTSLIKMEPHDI
Outline: as §1

ELK4 = target: T8, ELK4 (Homo sapiens, UniProt P28324-2 1-405); settings: protein: recombinant; tags: N-terminal GST; dsDNA, one strand shown
T8 sequence: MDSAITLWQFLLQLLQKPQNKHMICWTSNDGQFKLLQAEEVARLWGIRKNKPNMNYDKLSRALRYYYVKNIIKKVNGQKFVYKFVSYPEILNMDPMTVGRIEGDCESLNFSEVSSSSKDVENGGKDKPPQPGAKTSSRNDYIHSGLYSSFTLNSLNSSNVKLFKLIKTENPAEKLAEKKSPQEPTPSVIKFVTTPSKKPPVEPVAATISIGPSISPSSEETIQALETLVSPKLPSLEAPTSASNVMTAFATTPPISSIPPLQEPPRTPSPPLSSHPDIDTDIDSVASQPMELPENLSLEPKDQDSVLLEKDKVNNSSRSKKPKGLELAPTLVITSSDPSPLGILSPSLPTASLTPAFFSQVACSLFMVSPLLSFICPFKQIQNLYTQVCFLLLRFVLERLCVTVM
Outline: as §1

ETV2 = target: T9, ETV2 (Homo sapiens, UniProt O00321 1-342); settings: protein: recombinant; tags: N-terminal GST; dsDNA, one strand shown
T9 sequence: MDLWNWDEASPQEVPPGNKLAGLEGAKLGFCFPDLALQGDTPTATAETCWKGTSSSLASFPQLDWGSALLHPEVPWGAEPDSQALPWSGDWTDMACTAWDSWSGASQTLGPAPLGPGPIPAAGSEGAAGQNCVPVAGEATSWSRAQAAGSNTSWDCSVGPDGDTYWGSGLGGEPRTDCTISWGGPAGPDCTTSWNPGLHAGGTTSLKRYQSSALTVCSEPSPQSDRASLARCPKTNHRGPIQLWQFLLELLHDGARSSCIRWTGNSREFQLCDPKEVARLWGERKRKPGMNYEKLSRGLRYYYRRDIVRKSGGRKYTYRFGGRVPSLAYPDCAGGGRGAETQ
Outline: as §1

ELF3 = target: T10, ELF3 (Homo sapiens, UniProt P78545 1-371); settings: protein: recombinant; tags: N-terminal GST; dsDNA, one strand shown
T10 sequence: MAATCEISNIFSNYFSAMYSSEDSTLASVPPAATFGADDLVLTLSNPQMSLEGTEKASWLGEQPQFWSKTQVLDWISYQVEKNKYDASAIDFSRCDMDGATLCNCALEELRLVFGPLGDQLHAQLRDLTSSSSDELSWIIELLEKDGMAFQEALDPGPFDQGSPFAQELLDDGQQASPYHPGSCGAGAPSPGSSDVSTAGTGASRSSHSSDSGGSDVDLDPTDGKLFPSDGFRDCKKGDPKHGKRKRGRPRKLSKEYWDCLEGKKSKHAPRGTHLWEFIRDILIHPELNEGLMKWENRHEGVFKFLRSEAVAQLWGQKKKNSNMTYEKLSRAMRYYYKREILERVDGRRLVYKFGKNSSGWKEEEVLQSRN
Outline: as §1

CRX = CRX (Homo sapiens, UniProt O43186 1-299); settings: protein: recombinant; tags: N-terminal GST; dsDNA, one strand shown
Sequence of CRX (O43186 whole entry): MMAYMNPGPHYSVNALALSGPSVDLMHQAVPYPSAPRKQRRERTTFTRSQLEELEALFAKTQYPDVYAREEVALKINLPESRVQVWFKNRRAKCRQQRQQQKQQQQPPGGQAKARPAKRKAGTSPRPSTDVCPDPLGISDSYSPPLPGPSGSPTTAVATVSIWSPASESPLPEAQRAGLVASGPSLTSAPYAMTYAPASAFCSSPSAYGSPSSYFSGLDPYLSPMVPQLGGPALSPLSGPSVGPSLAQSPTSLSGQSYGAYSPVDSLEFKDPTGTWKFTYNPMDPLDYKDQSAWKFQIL
Outline: as §1

ETV1 = ETV1 (Homo sapiens, UniProt P50549 1-477); settings: protein: recombinant; tags: N-terminal GST; dsDNA, one strand shown
Sequence of ETV1 (P50549 whole entry): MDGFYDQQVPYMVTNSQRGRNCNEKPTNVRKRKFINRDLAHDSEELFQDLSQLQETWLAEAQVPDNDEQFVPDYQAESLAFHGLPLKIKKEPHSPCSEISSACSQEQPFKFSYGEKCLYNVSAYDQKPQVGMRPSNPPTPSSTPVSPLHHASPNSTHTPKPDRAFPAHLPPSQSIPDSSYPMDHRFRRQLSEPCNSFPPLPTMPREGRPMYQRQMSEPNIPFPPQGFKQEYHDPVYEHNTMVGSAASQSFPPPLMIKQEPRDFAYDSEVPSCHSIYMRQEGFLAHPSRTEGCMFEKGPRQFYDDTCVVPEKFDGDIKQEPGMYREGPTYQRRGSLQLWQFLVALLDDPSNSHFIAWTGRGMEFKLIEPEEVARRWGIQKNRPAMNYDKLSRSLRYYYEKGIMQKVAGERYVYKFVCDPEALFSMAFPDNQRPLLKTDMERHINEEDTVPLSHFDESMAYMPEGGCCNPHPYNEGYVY
Outline: as §1

Sequence: AGGTTT
- binding signal (FLI1): 1.02 fold enrichment (6-mer frequency, TF over GST control)
- binding signal (ELK1): 1.04 fold enrichment (6-mer frequency, TF over GST control)
- binding signal (GABPA): 1.08 fold enrichment (6-mer frequency, TF over GST control)
- binding signal (ERG): 1.06 fold enrichment (6-mer frequency, TF over GST control)
- binding signal (EHF): 1.07 fold enrichment (6-mer frequency, TF over GST control)
- binding signal (SPI1): 1.06 fold enrichment (6-mer frequency, TF over GST control)
- binding signal (SPIB): 1.04 fold enrichment (6-mer frequency, TF over GST control)
- binding signal (ELK3): 1.13 fold enrichment (6-mer frequency, TF over GST control)
- binding signal (ETV5): 1.05 fold enrichment (6-mer frequency, TF over GST control)
- binding signal (HSF1): 1.04 fold enrichment (6-mer frequency, TF over GST control)
- binding signal (SPIC): 1.03 fold enrichment (6-mer frequency, TF over GST control)
- binding signal (ELF4): 1.07 fold enrichment (6-mer frequency, TF over GST control)
- binding signal (ELK4): 1.06 fold enrichment (6-mer frequency, TF over GST control)
- binding signal (ETV2): 1.05 fold enrichment (6-mer frequency, TF over GST control)
- binding signal (ELF3): 1.07 fold enrichment (6-mer frequency, TF over GST control)
- binding signal (CRX): 1.19 fold enrichment (6-mer frequency, TF over GST control)
- binding signal (ETV1): 1.1 fold enrichment (6-mer frequency, TF over GST control)
